A selection: hits, their analogues and other compounds. The true share with any hit is near 3.8%.
IDH1 R132H inh: human IDH1 R132H inhibition; 390,000 compounds, 0.093% hits; IDH1-R132H enzyme, NADPH consumption, diaphorase/resazurin fluorescence; O75874; Potency, µM (doses to about 76.6 µM), for the others: at the highest dose activity change, negative = inhibition, usual class: inhibitors; note: % is set by controls: 0 for no effect and ±100 for the full control effect; nearly all actives have a fitted effect of over 65% in size
Target sequence (O75874 whole entry R132H, stated change not applied): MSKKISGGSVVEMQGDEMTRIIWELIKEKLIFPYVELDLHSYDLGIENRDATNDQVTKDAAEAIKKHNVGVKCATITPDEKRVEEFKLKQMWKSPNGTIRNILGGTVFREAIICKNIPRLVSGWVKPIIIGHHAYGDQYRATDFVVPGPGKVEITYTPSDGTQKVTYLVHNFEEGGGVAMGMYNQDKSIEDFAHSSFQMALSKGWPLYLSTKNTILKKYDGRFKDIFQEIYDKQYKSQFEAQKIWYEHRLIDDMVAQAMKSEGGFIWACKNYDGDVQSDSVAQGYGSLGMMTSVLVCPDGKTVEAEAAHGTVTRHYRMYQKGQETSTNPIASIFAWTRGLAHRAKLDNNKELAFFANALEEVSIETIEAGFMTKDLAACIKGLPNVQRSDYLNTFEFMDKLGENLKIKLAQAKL
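IDH1-R132H (0.5 ug/mL) preincubated 30 min with compound, then NADPH (0.016 mM) and alpha-KG (2 mM) added; 80 min at RT, pH 7.5. Remaining NADPH coupled via diaphorase/resazurin to fluorescence (540/590 nm); concentration-response curves normalized to no-enzyme control.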
A549 viability: A549 cytotoxicity, counter-screen for Nrf2 inhibitors; A549 ARE-Fluc cells, CellTiter-Fluor viability, 18-24 h; Potency, µM (series often up to 46 µM), without a hit: top-dose activity change, negative = cytotoxicity, hits mostly inhibitors; 390,000 compounds, 0.16% hits; note: % is set by controls: 0 for no effect and ±100 for the full control effect
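A549 ARE_Fluc cells in 5% FBS OPTI-MEM were exposed to compounds in concentration-response for 18-24 h at 37 deg C. Viability was read by CellTiter-Fluor fluorescence (Ex 405/Em 525) after 30 min, before the luciferase read.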
ELG1 DNA repair: ELG1-dependent DNA repair inhibition | HEK293T ELG1-luciferase reporter, luminescence, 16 h; DNA damage induced by 5-fluorouridine | Potency, µM (doses to about 46.1 µM), for the others: at the top dose activity change, negative = inhibition, most hits filed as inhibitors | 330,000 compounds, 2.3% hits | AID 504467; note: % is set by controls: 0 for no effect and ±100 for the full control effect; nearly all actives have a fitted effect of over 55% in size
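Step one: seed 2,000 cells per well. Step two: pin-transfer compound or DMSO alongside 5-fluorouridine. Step three: incubate 16 hr, 37 °C, 5% CO2. Step four: add ONE-Glo, wait 30 min, read luminescence.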
Nrf2 block: blocks Nrf2 signaling | A549 ARE-Fluc reporter, luciferase luminescence, 18-24 h | Potency, µM (series often up to 46 µM), for the others: top-dose activity change, negative = inhibition, usual class: inhibitors | 360,000 compounds, 2.1% hits; note: % is set by controls: 0 for no effect and ±100 for the full control effect; nearly all actives have a fitted effect of over 60% in size
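A549 ARE_Fluc cells (5000/well, 5% FBS OPTI-MEM) pre-incubated 2 h, then treated with compounds 18-24 h at 37C/5% CO2 in concentration-response. CellTiter-Fluor viability read first; BugLite luciferase luminescence after 15 min at room temperature gives Nrf2 activity.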
Nrf2 activator: activates Nrf2 signaling; AREc32 ARE-luciferase reporter (MCF7-derived line), luminescence, 24 h; Potency, µM (doses to about 46.1 µM), inactives show at the top dose activation, hits mostly activators; 410,000 compounds, 0.31% hits; note: % of control where 0% means no effect; nearly all actives have a fitted effect of over 65% in size
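Cells of the AREc32 ARE-luciferase line are plated in OPTI-MEM containing 5% FBS and left overnight at 37 deg C. Compounds are pinned in, incubation continues 24 hr, and firefly luciferase signal is then measured.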
Starred values were filed as active, the others as inactive; ? = inconclusive; / = no result shown; [ ] = another dose, or the depositor's remark. Calls come from the whole dose curve; as a rule, active = well fitted curve in the direction sought with a large enough effect; inconclusive = small, poorly fitted or top-dose-only effect, or another doubt; inactive = no such curve, though single readings can be large; an effect the other way counts as inactive or inconclusive. Potency is the fitted concentration of half-maximal effect.

SMILES	IDH1 R132H inh	A549 viability	ELG1 DNA repair	Nrf2 block	Nrf2 activator
Cc1ccc(Nc2nc(N)nc(CSC(=S)N3CCN(c4ccccc4)CC3)n2)cc1	-1%	-2%	?	-35%	3%
COc1ccccc1CC(=O)Nc1cc(OC)c(NC(=O)c2ccccc2)cc1OC	4%	-17%	16µM*	15µM*	16%
O=C(NCc1cccnc1)c1ccc(COc2ccccc2Br)cc1	-5%	-3%	?	?	0%
Cc1ccc(NC2=C/C(=N/S(=O)(=O)c3cccs3)c3ccccc3C2=O)cc1C	1%	-3%	?	7%	-1%
O=C(OCC#CCSc1nnc(-c2c[nH]c3ccccc23)o1)c1ccc(F)cc1	/	-6%	/	8%	/
COc1ccc(C(O)c2cnc(C)n2Cc2ccccc2)cc1 (stereo not drawn)	14%	/	/	/	0%
COc1cccc(C2c3c(ncn(-c4ccccc4C(C)(C)C)c3=N)Oc3ccc4ccccc4c32)c1 (stereo not drawn)	/	-5%	/	-2%	/
COCCCNC(=S)N1CCCN(c2nc3cc(C)ccc3cc2C#N)CC1	-1%	-12%	21µM*	16µM*	3%
O=c1cc(-c2ccccc2)oc2cc(O)c(O)c(O)c12	-8%	-2%	?	2%	7%
CC1Cc2ccccc2N1S(=O)(=O)c1nnc(NC(=O)c2cccc(F)c2)s1 (stereo not drawn)	-13%	-9%	/	-8%	1%
CCSc1nc(-c2ccccc2)nc(C(Cl)Cl)n1	2%	?	18µM*	?	-2%
O=C(CCl)Nc1cccc2ncccc12	8%	23µM*	26µM*	16µM*	?
COc1ccc(-c2nnc(SCC(=O)N(C)Cc3ccccc3)o2)cc1OC	-1%	-13%	/	23µM*	0%
CC1CCCCN1C(=O)CN1CCN(S(=O)(=O)c2ccc(Br)cc2Cl)CC1 (stereo not drawn)	-8%	-1%	?	-15%	0%
Cc1ccc(-c2cc(C(=O)N/N=C/c3ccc([N+](=O)[O-])o3)c3ccccc3n2)o1	-8%	?	8%	21µM*	2%
CCN1CC2=C(OC(N)=C(C#N)C2c2cccs2)/C(=C/c2cccs2)C1 (stereo not drawn)	-4%	-14%	16µM*	?	15%
Cc1cccnc1NC(=O)Nc1cccc(Cl)c1	-1%	9%	?	?	3%
Cc1ccc(S(=O)(=O)NCc2ccc(C(=O)N3CCN(Cc4ccccc4)CC3)cc2)cc1	7%	2%	?	?	2%
Cc1ccc(OCC(=O)c2cc(C)n(CC(F)(F)F)c2C)c([N+](=O)[O-])n1	-6%	1%	-1%	?	16%
CC(C)CCn1c(COc2ccccc2)nn(CCC#N)c1=S	2%	9%	-8%	?	-1%
Cc1sc2ncnc(Sc3ccccc3C(=O)O)c2c1C	-4%	-6%	7%	?	10%
CCn1cc(C(=O)Nc2cccc(NC(C)=O)c2)c2cc(OC)c(OC)cc2c1=O	8%	-4%	?	1%	0%
COc1cccc(C2c3c(-c4ccccc4O)n[nH]c3C(=O)N2Cc2cccnc2)c1 (stereo not drawn)	-16%	-2%	/	5%	4%
COc1ccc2c(c1)Cc1sc(NC(=O)c3cccc(C)c3)nc1-2	/	-13%	/	21µM*	2%
O=C(Nc1ccc(N=Nc2ccccc2)c(NC(=O)C2CCCO2)c1)C1CCCO1 (stereo not drawn)	-4%	?	9.2µM*	-12%	3%
SMILES	IDH1 R132H inh	A549 viability	ELG1 DNA repair	Nrf2 block	Nrf2 activator
CCOc1ccc(CC2NCCc3cc(OCC)c(OCC)cc32)cc1OCC (stereo not drawn)	-8%	?	15µM*	?	4%
Cc1nn(-c2ccccc2)nc1C(=O)Nc1nnc(C(F)(F)F)s1	18%	-11%	15µM*	?	-1%
Cc1nc(N2CCCCC2)sc1C(=O)c1ccc(SCCO)c([N+](=O)[O-])c1	-8%	?	18µM*	21µM*	4%
Cc1noc(C)c1C(=O)Nc1nc(-c2cccs2)cs1	-5%	11%	?	?	16µM*
O=C(Nc1ccc(F)cc1)N1CCCN(c2nccc(C(F)(F)F)n2)CC1	0%	?	?	12µM*	-1%
O=C(NCc1ccco1)c1cc(-c2ccccc2)c(N2CCOCC2)s1	1%	2%	21µM*	?	8%
COc1ccc(NC(=O)c2ccccc2[N+](=O)[O-])cc1	0%	-1%	?	?	0%
COc1ccccc1C(=O)NCCC(=O)Nc1ccc(S(=O)(=O)N2CCC(C)CC2)cc1	4%	-13%	?	12µM*	0%
O=C(c1ccc(N2CCCC2=O)cc1)N1CCN(c2ccc(Cl)cc2)CC1	13%	-9%	-17%	18µM*	0%
COCCOC(=O)C(C#N)c1nc2ccccc2nc1N1CCN(Cc2ccccc2)CC1 (stereo not drawn)	3%	-7%	?	-13%	0%
Cc1ccc(NC(=O)c2cc(S(=O)(=O)NCCC3=CCCCC3)ccc2F)cc1F	0%	?	?	10µM*	0%
Cc1cc2c(s1)c1cnn(Cc3c(F)c(F)cc(F)c3F)c(=O)c1n2C	/	0%	/	-9%	/
CCN(CC)CCC(c1ccc2c(c1)OCO2)c1c(OC)cc(OC)c2ccc(=O)oc12 (stereo not drawn)	-4%[38.3 µM]	16µM*	11%	7%	11%
Cc1ccc(NS(=O)(=O)c2ccc(C(=O)N3CCCCCC3)cc2)cc1	1%	3%	-6%	?	0%
CCOC(=O)c1ccc(N2C(=O)c3[nH]nc(-c4ccc(OC)cc4)c3C2c2ccccc2Cl)cc1 (stereo not drawn)	-5%	0%	/	9%	-1%
Cc1onc(-c2ccccc2)c1C(=O)c1c[nH]c(C(=O)NCc2ccccn2)c1	13%	?	16µM*	?	3%
O=C(CSc1ncc(-c2ccccc2)[nH]1)Nc1ccccc1	0%	1%	0%	?	4%
COc1ccc(NC(=O)CN(c2ccc(C)cc2)S(=O)(=O)c2c(C)nn(C)c2C)cc1	-6%	0%	4%	-2%	-1%
CC(=O)N1CCc2cc(S(=O)(=O)NCCC(=O)N3CCc4ccccc4C3)ccc21	-4%	-16%	23µM*	13µM*	0%
O=C(Nc1cc(S(=O)(=O)N2CCOCC2)ccc1N1CCCC1)c1ccc2c(c1)S(=O)(=O)c1ccccc1C2=O	-10%	-13%	10µM*	-1%	0%
CCCC[n+]1ccn(C2=C([O-])c3ccccc3C(=O)/C2=N\S(=O)(=O)c2ccccc2)c1	12%	?	?	20µM*	-2%

Source: PubChem BioAssay
